Assay outcomes from PubChem.
CYP2C9 inh – human CYP2C9 inhibition; P11712; CYP2C9 Supersomes, luciferin-H conversion, luminescence; actives 20% (n = 96,000); inhibition, % at 5 µM;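 active = blocking of liver enzyme CYP2C9 beyond about 50% at 5 µM, limit read from the data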
CYP2C19 inh – human CYP2C19 inhibition. inhibition, % at 5 µM. P33261. actives 21% (n = 96,000). CYP2C19 Supersomes, luciferin-H EGE luminescence, 30 min;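 active = CYP2C19 inhibition above a set limit at 5 µM in the primary screen, cut at about 50% in these data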;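 note: plate controls were negative control wells for no effect and 2.5 mM tranylcypromine positive control for full effect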
CYP2C9 activ – activators of human CYP2C9. recombinant CYP2C9, luciferin-H conversion, luminescence; active compounds read high; factor 1 = untreated enzyme, 0 = blocked. activation factor at 5 µM. actives 1.4% (n = 96,000). AID 1024;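 active = activation factor of 2 or more for CYP2C9 at a 5 µM dose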;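 note: 0 = sulfaphenazole-blocked wells and 1 = vehicle-only wells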
CYP2C19 activ – activators of human cytochrome P450 2C19; P33261; AID 1025; recombinant CYP2C19, luciferin-H EGE luminescence; active compounds read high; 0 = fully inhibited enzyme, 1 = untreated enzyme; activation factor at 5 µM; 96,000 tested, under 10 active;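 active = activation factor of at least 2 at 5 µM in the primary screen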;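 note: 0 = wells with 2.5 mM tranylcypromine and 1 = vehicle-only wells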
PLAP activator – human PLAP activation | purified PLAP enzyme, luminescent substrate read-out; active compounds read high | AID 696 | P05187 | actives 1.2% (n = 96,000) | activation fold at 20 µM; in the data active = activation fold above about 2
Target sequence (P05187 whole entry, looked up): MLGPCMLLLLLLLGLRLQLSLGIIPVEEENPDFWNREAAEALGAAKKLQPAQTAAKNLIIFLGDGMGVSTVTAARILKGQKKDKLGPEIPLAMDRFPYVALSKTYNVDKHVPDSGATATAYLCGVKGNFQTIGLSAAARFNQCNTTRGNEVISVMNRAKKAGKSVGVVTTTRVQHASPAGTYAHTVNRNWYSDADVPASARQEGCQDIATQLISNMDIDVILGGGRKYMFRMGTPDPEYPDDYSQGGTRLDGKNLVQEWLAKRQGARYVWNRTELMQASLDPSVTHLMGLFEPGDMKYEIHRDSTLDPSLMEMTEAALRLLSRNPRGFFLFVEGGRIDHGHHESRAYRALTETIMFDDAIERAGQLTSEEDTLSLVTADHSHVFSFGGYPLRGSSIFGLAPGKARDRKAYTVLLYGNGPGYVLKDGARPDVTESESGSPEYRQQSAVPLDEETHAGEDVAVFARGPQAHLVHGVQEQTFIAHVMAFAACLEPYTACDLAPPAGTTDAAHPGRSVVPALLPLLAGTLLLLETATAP
Numbers without * were called inactive. Most compounds without a hit are left out; they make up all but 31% or so of the library.

SMILES | CYP2C9 inh | CYP2C19 inh | CYP2C9 activ | CYP2C19 activ | PLAP activator
CCC(C)NC(=O)c1ccccc1NC(=O)C(C)N(c1ccccc1)S(C)(=O)=O (stereo not given) | 48.7 | 59.2* | 0.5 | 0.4 | 1.4
COc1ccc(NC(=O)C2OCCc3ccccc32)c(OC)c1 (stereo not given) | 0.3 | 91.4* | 1 | 0.1 | 1.2
CCOC(=O)Nc1ccc2c(c1)N(C(=O)N1CCN(C)CC1)c1ccccc1S2 | 7.2 | 73.2* | 0.9 | 0.3 | 1.2
CCOc1ccc(N=C(NC#N)SC)cc1 | 25.4 | 70.0* | 0.7 | 0.3 | 1
CCC12CC3CC(C1)CC(C(=O)O)(C3)C2 | -6.5 | -9.7 | 1.1 | 1.1 | 1.1
CCn1c(SCC(=O)Nc2nc(C)c(C(=O)OC)s2)nnc1C(C)C | 34.0 | 50.0* | 0.7 | 0.5 | 1.3
COc1ccc(C2C(C#N)=C(N)Oc3n[nH]c(C)c32)cc1Cn1nc(C)c([N+](=O)[O-])c1C (stereo not given) | 53.9* | 56.1* | 0.5 | 0.4 | 1.4
CCOc1cc(S(=O)(=O)N(Cc2ccccc2)Cc2ccccc2)c(OCC)cc1-n1cnnn1 | 40.9 | 24.4 | 0.6 | 0.8 | 1
COc1cc(C(=O)NCCOc2ccccc2)c(Br)c(OC)c1OC | 21.1 | 65.2* | 0.8 | 0.3 | 1
N#Cc1cnn(-c2ncnc3sc4c(c23)CCCC4)c1N | 89.2* | 39.2 | 0.1 | 0.6 | 1.2
Cc1cc(C)c(S(=O)(=O)/N=C2\C=CC(=O)C(Cl)=C2)c(C)c1 | 16.4 | 50.9* | 0.8 | 0.5 | 1.6
N/C(CN1CCCC1=O)=N\OC(=O)c1ccccc1Cl | -5.1 | -1.5 | 1.1 | 1 | 0.9
Cc1ccc(S(=O)(=O)NCC(=O)OC2CCOC2=O)cc1 (stereo not given) | -10.8 | -2.3 | 1.1 | 1 | 1.1
Cc1cc(Br)cc(C)c1NC(=S)NC(=O)CC(C)C | 2.3 | -4.2 | 1 | 1 | 0.8
CCOCCSc1nc2c(c(=O)[nH]c(=O)n2C)n1CCCc1ccccc1 | 24.4 | 20.8 | 0.8 | 0.8 | 1
Cc1nc2sc(C(c3cccs3)N3CC(C)CC(C)C3)c(O)n2n1 (stereo not given) | -14.4 | 67.4* | 1.1 | 0.3 | 1.5
COCCCn1c2nc3ccccc3nc2c2c(=O)n(Cc3ccc(Cl)cc3)cnc21 | 11.9 | 96.3* | 0.9 | 0 | 1.3
CCOc1cccc(-c2nnc3sc(-c4cccs4)nn23)c1 | 58.5* | 60.2* | 0.4 | 0.4 | 1
Cc1ccc(C)c(Cn2nnc3c(=O)[nH]c(C(=O)NCc4ccco4)nc32)c1 | 20.3 | -15.3 | 0.8 | 1.2 | 1.5
CC(C)Sc1nc(NCc2ccco2)c2c3c(sc2n1)COC(C)(C)C3 | 68.8* | 9.7 | 0.3 | 0.9 | 1.7
CCC(=O)NC(=S)Nc1cccc(NC(=O)c2ccc(Cl)cc2Cl)c1 | -4.8 | 9.2 | 1 | 0.9 | 1
O=C(Nc1ccc2c(c1)OCO2)C1Cc2ccccc2CN1S(=O)(=O)c1cccs1 (stereo not given) | 71.8* | 56.1* | 0.3 | 0.4 | 0.8
O=C1NNC(=O)C2C3C=CC(C4CC34)C12 (stereo not given) | 1.6 | 3.6 | 1 | 1 | 0.8
CCCc1nc2ccccc2c(C(=O)O)c1CC | 1.3 | 1.7 | 1 | 1 | 0.9
CC(=O)Nc1ccc(S(=O)(=O)NC(CC(=O)N(C)Cc2ccccc2)C(C)C)cc1 (stereo not given) | -1.9 | 25.2 | 1 | 0.7 | 1
SMILES | CYP2C9 inh | CYP2C19 inh | CYP2C9 activ | CYP2C19 activ | PLAP activator
CNC(=O)C(Sc1ccccc1)c1ccccc1 (stereo not given) | 44.4 | 91.1* | 0.6 | 0.1 | 0.9
CCOC(=O)Nc1sc(C(=O)N(CC)CC)c(C)c1C(=O)OCC | 68.6* | 49.8 | 0.3 | 0.5 | 1
C=CCn1c(SCC(=O)C(C)(C)C)nnc1-c1cccs1 | 19.0 | 76.1* | 0.8 | 0.2 | 1
O=C(CCCNS(=O)(=O)c1ccccc1)NCc1ccco1 | -17.7 | -13.1 | 1.2 | 1.1 | 0.9
C=CCn1c(SCc2csc(C)n2)nc2sc3c(c2c1=O)CCCCC3 | 88.3* | 45.4 | 0.1 | 0.5 | 1.5
Cc1cc(C(=O)CSc2ccc(F)cc2)cc(C)c1OC(=S)N(C)C | 81.2* | 93.5* | 0.2 | 0.1 | 1
Cc1cc2ncn(CCOc3ccccc3C#N)c2cc1C | 51.2* | 77.0* | 0.5 | 0.2 | 1.1
COc1ccc(CNC(=O)C2CCN(S(=O)(=O)c3ccc(-c4nn[nH]n4)cc3)CC2)cc1 | 65.0* | -9.4 | 0.3 | 1.1 | 1.2
O=C(CSCc1ccccc1Cl)N1CCN(c2ccccn2)CC1 | 85.0* | 87.2* | 0.2 | 0.1 | 1.5
COc1cc(/C=N/NC(=O)COc2ccc(Cl)cc2)ccc1OS(=O)(=O)c1ccc(C)cc1 | 64.5* | 36.8 | 0.4 | 0.6 | 1.4
CCOC(=O)c1cc(C#N)c(Oc2ccccc2OC)nc1-c1ccccc1 | 64.4* | 42.4 | 0.4 | 0.6 | 1.4
O=C1CCC(C(=O)N(Cc2ccco2)C2(C(=O)NC3CCCC3)CCCCC2)N1 (stereo not given) | -18.9 | -17.1 | 1.2 | 1.2 | 1
COc1ccc(CNC(=O)Cn2cnc3c(=O)n(C)c(=O)n(C)c32)cc1 | -24.1 | -14.4 | 1.2 | 1.1 | 1.1
C1CCN(c2c3c(nc4nnnn24)CCCC3)CC1 | 0.3 | -8.6 | 1 | 1.1 | 1.1
COc1ccc(-c2nc3ccccc3n2Cc2ccc(C)cc2)cc1 | 23.1 | -2.2 | 0.8 | 1 | 1.1
CN(C)S(=O)(=O)c1ccc(C(=O)N2CCN=C2SCc2cccnc2)cc1 | -3.1 | -9.3 | 1 | 1.1 | 1.3
CCn1c(O)c(/C=N/N=C/c2ccccc2)c2ccc(C3=NNC(=O)CC3)cc21 | 64.1* | 42.2 | 0.4 | 0.6 | 1.2
Cc1cc(C(=O)COC(=O)C2=NNC(=O)CC2)c(C)n1-c1cccc(C(F)(F)F)c1 | 81.0* | 78.4* | 0.2 | 0.2 | 1.4
COc1ccccc1N(C)S(=O)(=O)c1ccc(C(=O)NCC(C)C)cc1 | 83.2* | 52.3* | 0.2 | 0.5 | 1.6
CCN(CC)C(=O)c1cc2cc(Br)ccc2oc1=O | -71.2 | 14.2 | 1.7 | 0.9 | 1
O=c1cc(CSc2nnc(COc3ccccc3)o2)c2ccccc2[nH]1 | 27.3 | 46.3 | 0.7 | 0.5 | 0.9
Cc1ccccc1-c1nc(CN2CCC(C(=O)NCc3ccco3)CC2)c(C)o1 | 16.3 | 5.7 | 0.8 | 0.9 | 1.3
Cc1ccc(-n2c(=O)cc(NCc3cccnc3)[nH]c2=O)cc1 | 8.5 | 11.0 | 0.9 | 0.9 | 1
CC(C)(C)NC1=CC(=O)OC12CCCCC2 | -4.1 | -8.4 | 1 | 1.1 | 0.9
COc1ccc(OC)c(C(=O)CSc2nc3ccccc3n2CC(=O)NC(C)(C)C)c1 | 87.2* | 26.1 | 0.1 | 0.7 | 0.8
Cc1cc(NC(=O)c2cc(-c3ccc4c(c3)OCO4)on2)n(-c2ccccc2)n1 | 11.5 | 19.9 | 0.9 | 0.8 | 0.9
O=C(NC1CCCCC1)c1ccc(S(=O)(=O)NCc2ccco2)cc1 | 26.9 | 8.8 | 0.7 | 0.9 | 0.9
